According to ChEMBL document CHEMBL1201862, “PubChem BioAssay data set” (2004):
Hit rate of the full screen: of about 400,000 compounds, about 2,100 (0.53%) were called active. Not shown: some 14% with an inconclusive outcome. The rule behind the calls is not given here. Shown is part of a subset that was picked to be rich in actives.

Biological target: Ataxin-2 (Homo sapiens) (UniProt Q99700)
Assay: qHTS for Inhibitors of ATXN expression.
Assay type: functional

Ataxin-2 (Homo sapiens), sequence (Q99700 whole entry): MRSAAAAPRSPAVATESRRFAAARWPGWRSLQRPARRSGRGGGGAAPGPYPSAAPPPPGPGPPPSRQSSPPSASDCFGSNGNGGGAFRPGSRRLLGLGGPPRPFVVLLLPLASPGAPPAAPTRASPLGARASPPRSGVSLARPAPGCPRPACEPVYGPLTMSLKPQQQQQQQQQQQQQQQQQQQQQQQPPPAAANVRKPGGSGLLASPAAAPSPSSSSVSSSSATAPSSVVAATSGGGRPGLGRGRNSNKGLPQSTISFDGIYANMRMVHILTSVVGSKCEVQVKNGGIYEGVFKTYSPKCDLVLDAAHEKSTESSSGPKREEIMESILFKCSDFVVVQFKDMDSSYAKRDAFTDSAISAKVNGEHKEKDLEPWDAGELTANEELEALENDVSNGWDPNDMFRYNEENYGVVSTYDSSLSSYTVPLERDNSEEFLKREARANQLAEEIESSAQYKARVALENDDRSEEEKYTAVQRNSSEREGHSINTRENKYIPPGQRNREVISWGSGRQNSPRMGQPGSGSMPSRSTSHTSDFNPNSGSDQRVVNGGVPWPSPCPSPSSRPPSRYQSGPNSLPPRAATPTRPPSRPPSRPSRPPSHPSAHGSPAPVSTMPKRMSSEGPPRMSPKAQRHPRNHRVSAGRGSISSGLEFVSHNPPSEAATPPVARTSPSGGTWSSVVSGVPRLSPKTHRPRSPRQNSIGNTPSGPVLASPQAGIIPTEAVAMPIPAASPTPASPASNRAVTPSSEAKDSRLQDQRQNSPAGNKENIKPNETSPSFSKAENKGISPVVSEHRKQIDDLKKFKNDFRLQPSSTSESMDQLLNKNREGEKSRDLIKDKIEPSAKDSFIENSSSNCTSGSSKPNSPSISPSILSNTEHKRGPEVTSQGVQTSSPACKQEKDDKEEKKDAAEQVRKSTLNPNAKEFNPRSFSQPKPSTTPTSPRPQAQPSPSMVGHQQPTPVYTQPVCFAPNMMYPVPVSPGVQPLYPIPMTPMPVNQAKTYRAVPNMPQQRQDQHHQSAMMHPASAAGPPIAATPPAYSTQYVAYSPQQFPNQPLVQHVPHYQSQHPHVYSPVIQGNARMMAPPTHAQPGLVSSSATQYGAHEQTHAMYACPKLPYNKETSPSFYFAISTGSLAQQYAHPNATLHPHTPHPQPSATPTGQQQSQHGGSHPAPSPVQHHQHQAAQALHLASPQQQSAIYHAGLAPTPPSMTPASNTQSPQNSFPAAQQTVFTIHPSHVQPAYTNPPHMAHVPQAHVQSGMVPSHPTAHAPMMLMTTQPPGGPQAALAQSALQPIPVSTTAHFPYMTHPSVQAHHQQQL

Row | SMILES | Potency
1 | Cc1sc(N)c(C(=O)c2ccccc2)c1C | inactive
2 | COc1ccc(CCNC(=S)NC(=O)c2cc(OC)c(OC)c(OC)c2)cc1OC | inactive
3 | CSc1ccccc1NC(=O)c1cc(CC(C)C)on1 | inactive
4 | COc1cccc(CNC(=O)Cc2csc(Nc3nc(S)nc4ccccc34)n2)c1 | inactive
5 | O=C(/C=C/c1cn(CC(O)CN2CCCCCC2)c2ccccc12)c1ccccc1 (configuration not stated) | inactive
6 | Cc1ccc(CS(=O)(=O)c2ncc(Cl)c(C(=O)Nc3nc4ccc(C)cc4s3)n2)cc1 | 22.4 µM (active)
7 | COc1ccc(-c2cc(=O)oc3cc(OC(=O)C4CCCCC4)c(Cl)cc23)cc1 | inactive
8 | CCCCNc1ccc2c3c(cccc13)C(=O)N(CCCC)C2=O | inactive
9 | COc1ccccc1NS(=O)(=O)c1ccc(C)c(NC(=O)c2c(C)noc2C)c1 | inactive
10 | Cc1cccc(NC(=O)c2c(C)nn(-c3ccccc3)c2Cl)c1 | inactive
11 | COc1cc2c3nnc(-c4ccc(F)cc4)c-3cn(Cc3cccc(F)c3)c2cc1OC | inactive
12 | Nc1nc(O)c(NC=O)c(Nc2ccc(Cl)cc2)n1 | inactive
13 | Cc1cc(-n2c(=O)c(C#N)cc3c(=O)n4cccc(C)c4nc32)no1 | inactive
14 | CCOC(=O)c1cc(C(=O)c2cc(Cl)ccc2O)coc1=N | inactive
15 | CCC(=O)OCCNc1cc(Sc2nccn2C)c2nonc2c1[N+](=O)[O-] | 35.5 µM (active)
16 | CCN1C(=O)/C(=C2/Sc3ccccc3N2CC)S/C1=N\c1nc[nH]n1 | inactive
17 | O=C1CCn2c1c(O)c1ccccc1c2=O | inactive
18 | COc1ccc(C(=O)CCN2CCc3cc(OC)c(OC)cc3C2)cc1 | 26.7 µM (active)
19 | Cc1ccc(NC(=O)C2OCCc3ccccc32)cc1C (configuration not stated) | inactive
20 | COc1ccc(Nc2nc(Nc3ccc(OC)cc3OC)nc(N3CCN(C)CC3)n2)c(OC)c1 | inactive
21 | COc1cccc(Nc2nc(C(N)C3CCCCC3)cs2)n1 (configuration not stated) | 39.8 µM (active)
22 | N#Cc1c(N)n(CCCN2CCOCC2)c2nc3ccccc3nc12 | inactive
23 | Cc1ccc(NC(=O)CSc2nc3ccccc3c(=O)n2CCCN2CCCCC2)cc1C | 31.6 µM (active)

Row | SMILES | Potency
24 | Cc1ccc(S(=O)(=O)N2CCOCC2)cc1C(=O)N1C(=O)c2cccc(N)c2C1=O | inactive
25 | Cc1ccc(N(CCC#N)C(=O)CCl)cc1C | 35.5 µM (active)
26 | Cc1ccc(-c2[nH]ncc2/C=N/n2c(COc3ccccc3C)nc3ccccc3c2=O)cc1 | 15.8 µM (active)
27 | CCN1C(=O)[C@@H]2Cc3c([nH]c4ccccc34)C(c3ccc(OC)cc3)N2C1=S (some centres not stated) | inactive
28 | COc1ccc(-c2csc(NC(=O)CSc3n[nH]c(N)n3)n2)cc1 | inactive
29 | CCOc1ccc(-c2cn3c(n2)sc2cc(C(=O)NCCCN4CCCCCC4)ccc23)cc1 | 22.4 µM (active)
30 | C#CCOCCOCCOCCNc1nc(N2CCN(C(=O)CCCCCCCCCCNC(=O)[C@H]([C@@H](C)CC)n3cc(CCCCN=C(N)N)nn3)CC2)nc(N2CCN(C(=O)CCCCCCCCCCNC(=O)[C@H](CO)n3cc(CCCSC)nn3)CC2)n1 | 35.5 µM (active)
31 | CN(C)c1ccnc2sc(C(=O)c3ccc(Br)cc3)c(N)c12 | inactive
32 | CCOC(=O)c1ccc(NC(=O)COc2ccccc2CNCCc2ccccc2)cc1 | 29.9 µM (active)
33 | COc1ccccc1[C@H]1C(c2cccc(Cl)c2)=NN(c2ccccc2)[C@@H]1CO | inactive
34 | Cc1ccc(NC(=O)CN(C)C(=O)Cn2ncc(Cl)c(Cl)c2=O)cc1 | 28.2 µM (active)
35 | COCCN(CCOC)c1cc(C)c(C#N)c2nc3ccccc3n12 | inactive
36 | CCn1nc(C(=O)Nc2nc(-c3ccccn3)cs2)c2ccccc2c1=O | 31.6 µM (active)
37 | O=[N+]([O-])c1ccc(NN=Cc2ccccc2O)nc1 | 20 µM (active)
38 | CC1CC(C)CN(CC(=O)N2CCOCC2)C1 (configuration not stated) | inactive
39 | Cc1cccn2c(=O)c3cc(C(=O)NC(C)c4ccccc4)c(=N)n(CCCO)c3nc12 (configuration not stated) | inactive
40 | Cc1c(/N=C2\C=CC(=O)c3ccccc32)c(=O)n(-c2ccccc2)n1C | inactive
41 | COc1ccc(-c2c/c(=N\c3nc(-c4ccccc4)c(C)s3)c3ccccc3o2)cc1O | 31.6 µM (active)
42 | O=C(CSc1c2c(nc3ccc(Cl)cc13)CCCC2)NCCCN1CCOCC1 | 35.5 µM (active)
43 | COc1ccc(CCNC(=O)COC(=O)C2CC2C)cc1OC (configuration not stated) | inactive
44 | COc1ccc(C(=O)/C=C/c2cn(CC(O)CN3CCc4ccccc43)c3ccccc23)cc1 (configuration not stated) | inactive
45 | O=C(Cn1sc2ccccc2c1=O)Nc1ccccc1 | 39.8 µM (active)
46 | Cc1[nH]c2ccccc2c1SCC(=O)N1CCCCC1 | inactive

Row | SMILES | Potency
47 | COc1ccc(/C=N/N2C(C)CCCC2C)cc1OC (configuration not stated) | inactive
48 | CCCCn1c(-c2cccc(C)c2)nc2cc3nc(O)c(C(C)C)nc3cc21 | 31.6 µM (active)
49 | Cc1cc(NC(=O)CSc2nc3c(C)cccc3cc2C#N)no1 | inactive
50 | Cc1cc(C)c2sc(N(CCCN(C)C)C(=O)c3ccc(S(=O)(=O)N(C)Cc4ccccc4)cc3)nc2c1 | 39.8 µM (active)
51 | CCNC(=O)c1cc2c(=O)n3cccc(C)c3nc2n(Cc2ccc(C)cc2)c1=N | inactive
52 | CCc1c(O)nc2c(c(C)nn2-c2ccccc2)c1C | inactive
53 | O=C1N/C(=C/c2cccn2-c2ccccc2)C(=O)N1Cc1ccc(F)cc1 | inactive
54 | Cc1cc(OCC(=O)OCC(=O)NCC2CCCO2)ccc1Cl (configuration not stated) | inactive
55 | Cc1ccc(C)c(NC(=O)c2ccc3c(=O)n4c(nc3c2)CCC4)c1 | inactive
56 | CCN(c1ccccc1)S(=O)(=O)c1ccc(Cl)c(C(=O)N2CCCC2)c1 | inactive
57 | COc1ccc(C(=O)NCCNc2nc3c(C)cccc3cc2C#N)cc1 | inactive
58 | Cc1ccc(-n2ncc(C(=O)NCCN3CCc4ccccc4C3)c2C2CCN(C(=O)OC(C)(C)C)CC2)c(C)c1 | 20 µM (active)
59 | O=C(Nc1ccc2nc3n(c(=O)c2c1)CCCCC3)c1cc([N+](=O)[O-])ccc1F | 39.8 µM (active)
60 | CCCO/C(O)=C1\C(C)=NC2=C(C(=O)CC(C)(C)C2)C1c1cccnc1 (configuration not stated) | inactive
61 | C=CCC[C@H](Cc1ccc(F)cc1)C(=O)OC[C@@H](NC(=O)[C@@H](CC=C)CC(=O)N[C@@H](CO)Cc1ccccc1)C(C)(C)C | 39.8 µM (active)
62 | O=C(Nc1ccc(N2CCOCC2)c(Cl)c1)c1cc2ccccc2o1 | 39.8 µM (active)
63 | CN1c2ccccc2C(C)(C)C12C=Nc1c(cc(N3CCOCC3)c3ccccc13)O2 (configuration not stated) | inactive
64 | CCC1=NN(C(=O)c2ccccc2O)C(O)(c2ccccc2)C1 (configuration not stated) | 25.1 µM (active)
65 | Cc1nc2c(c(C)nn2-c2ccccc2)c(C)c1C | inactive
66 | c1ccc(-c2cc(NCCN3CCCCC3)c3ccccc3n2)cc1 | 20 µM (active)
67 | CCOc1cc(C(N)=O)cc(Br)c1OCc1ccccc1 | inactive
68 | Cc1ccc(C(=O)COC(=O)CCC(=O)NC2CCCCC2)cc1[N+](=O)[O-] | inactive
69 | CC(C)(C)OC[C@H](NC(=O)c1[nH]cnc1C(=O)Nc1ccccc1F)C(=O)OC(C)(C)C | 35.5 µM (active)

Row | SMILES | Potency
70 | Cc1ccc2cccc(OCC(=O)Nc3ccc4c(c3)OCO4)c2n1 | inactive
71 | COc1ccc(-c2cc(Cl)cc3c(=O)c4ccccc4n(C)c23)cc1F | inactive
72 | CC(C)Cn1c(N)c(C(=O)COC(=O)c2cc3ccccc3cc2O)c(=O)n(C)c1=O | inactive
73 | Cc1cc(C)c2c(N)c(C(=O)c3ccccc3)sc2n1 | inactive
74 | CC(C)(C)NC(=S)N/N=C\c1ccc(-c2ccc([N+](=O)[O-])cc2)o1 | inactive
75 | COc1cccc(C2C3=C(O)CC(C)(C)CC3=Nc3cc(OC)c(OC)cc32)c1 (configuration not stated) | inactive
76 | CCCCNC(=O)c1cc2nc(-c3ccc(OC)cc3)cc(C(F)(F)F)n2n1 | inactive
77 | COc1ccc(C2c3[nH]c4ccccc4c3CCN2CCCn2cccn2)c(C)c1C (configuration not stated) | inactive
78 | Cc1onc(C(=O)NC2CCCCC2)c1[N+](=O)[O-] | inactive
79 | N#C/C(=C/c1ccc(-c2ccc(Br)cc2)o1)C(=O)NC1CCCCC1 | inactive
80 | Cc1ccc(S(=O)(=O)N(Cc2ccccc2)c2ccccc2C(=O)N2CCCCC2)cc1 | 31.6 µM (active)
81 | COc1ccc(C2C=C(c3ccccc3)Nc3nc(NC(=O)c4ccc(C)cc4)nn32)cc1 (configuration not stated) | inactive
82 | CCc1noc(C)c1C(=O)NNC(=O)COc1ccc(Br)cc1 | inactive
83 | Cc1c(Br)c(=O)oc2c(Br)c(O)ccc12 | inactive
84 | O=C(COC(=O)/C=C/c1ccccc1)NCCC1=CCCCC1 | inactive
85 | COc1cc(CN2CCC3(CCC(CNC(=O)c4ccccc4)O3)CC2)cc(OC)c1 (configuration not stated) | 11.2 µM (active)
86 | COc1ccc(NC(=O)CSc2c3c(nc4cc(Cl)ccc24)CCCC3)cc1OC | 31.6 µM (active)
87 | CN(C)c1ccc(/C=C2\Oc3ccc(C#Cc4cccc(N)c4)cc3C2=O)cc1 | inactive
88 | CCOC(=O)CNc1c(-c2ccc(F)cc2)nc2cnccn12 | inactive
89 | C[C@H](CO)N1C[C@H](C)[C@@H](CN(C)C(=O)Nc2ccccc2)Oc2c(NC(=O)Nc3ccc(C(F)(F)F)cc3)cccc2C1=O | 39.8 µM (active)
90 | O=C(NN/C=C1\C(=O)N(Cc2ccccc2)C(=O)c2ccccc21)c1cccnc1 | inactive
91 | COc1ccc(-n2nc3c(N4CCCC(C(=O)NCc5cccc(F)c5)C4)nnc(C)c3c2C)cc1 (configuration not stated) | 20 µM (active)
92 | N#C/C(=C\c1cccnc1)c1nc2ccccc2[nH]1 | inactive
